Source: PubChem
An excerpt weighted towards active compounds, which were near 2.3% of everything screened.
PD-1 reversal = activators reversing PD-1 mediated T-cell inhibition | primary human CD4 T cells, PD-L1 beads, CellTiter-Glo 96 h | activation, % (no concentration beside the values) | 29,000 tested, under 10 active; call rule not given here;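 further: 0% = median vehicle wells and 100% = positive control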
ROS inducer = cancer cell ROS induction. U2OS ROS induction, H2DCF-DA fluorescence. ROS induction (% of piperlongumine), % at 10 µM. actives 2% (n = 46,000); in the data active means ROS induction above about 79%, passing the limit was not always enough;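 further: 0% = DMSO vehicle median and 100% = reference compound median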
YB-1 expression = YB-1 expression inhibition; U2OS, qRT-PCR YB-1 vs CDIP delta delta Cp, 16 h; active compounds read high; zero = DMSO, each unit about twofold; delta delta Cp (YB-1 minus CDIP) (no concentration beside the values); actives 0.37% (n = 30,000); AID 434959;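 active means delta delta Cp rounded down to an integer at or above 3, about 3 SD of DMSO wells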;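 further: higher means less YB-1 transcript or more CDIP transcript relative to DMSO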
Starred values were filed as active, the others as inactive; x = no result given.

SMILES	PD-1 reversal	ROS inducer	YB-1 expression
O=c1oc2ccccc2c2c1nc(C(F)(F)F)n2-c1ccccc1	x	21	x
Cc1ccc(S(=O)(=O)Nc2ccc3c(c2)C(=O)N([C@H](C)CO)C[C@H](C)[C@H](CN(C)S(=O)(=O)c2ccc(C)cc2)OCCCC[C@@H](C)O3)cc1	-2	19	-0.94
C[C@@H]1CCCCO[C@@H](CN(C)S(=O)(=O)c2ccccc2)[C@@H](C)CN([C@H](C)CO)C(=O)c2cc(NS(=O)(=O)c3ccc(F)cc3)ccc2O1	-1	206*	-0.26
CCN(CC)S(=O)(=O)c1ccc(Cl)c(C(=O)Oc2ccc(C)c(C)c2)c1	2	14	9.1*
C[C@H](CO)N1C[C@H](C)[C@H](CN(C)S(=O)(=O)c2cccs2)Oc2ncc(C#Cc3ccccc3)cc2C1=O	x	40	0.029
CCOc1cc(/C=C2\Sc3ccccc3C2=O)cc(I)c1O	x	96*	x
CCN(CCC#N)C(=S)Nc1cc(C(F)(F)F)cc(C(F)(F)F)c1	0	-6	-0.11
C[C@@H]1CN([C@@H](C)CO)C(=O)c2cccc(NC(=O)CCCCCC(=O)Nc3ccccc3N)c2O[C@@H]1CN(C)Cc1ccc(Oc2ccccc2)cc1	-7	136*	-0.16
CCc1ccc(NC(=O)N2CCC(N(C)C(C)C)CC2)cc1	x	-17	x
COc1ccc(NC(=O)N(C)C[C@@H]2Oc3c(NC(=O)C4CC4)cccc3C(=O)N([C@@H](C)CO)C[C@H]2C)cc1	1	87*	0.32
Cc1cc(C(=O)Nc2cccc3c2O[C@H](CN(C)Cc2ccc(C(=O)Nc4ccccc4N)cc2)[C@H](C)CN([C@H](C)CO)C3=O)n(C)n1	-2	23	-0.3
C[C@@H]1CN([C@H](C)CO)C(=O)Cc2cc(NC(=O)Cc3ccccc3)ccc2O[C@H]1CN(C)CC1CCCCC1	2	79*	0.049
CN(C)/N=C(\NO)c1c(F)cccc1Cl	x	-8	x
C=CCNC(=O)[C@@H]1[C@H]2C(=O)O[C@H](c3ccccc3)[C@H](c3ccccc3)N2[C@H](c2ccccc2OCCO)[C@@]12C(=O)N(C(=O)OCCOC)c1ccccc12	x	183*	-0.2
COc1cc(CN(C)Cc2cccc3ccccc23)c([N+](=O)[O-])cc1OC	-2	133*	x
Cc1ccc(-c2cc(C(F)(F)F)n3nc(C(=O)NCc4cc(C)n(C)n4)cc3n2)cc1C	-2	0	x
C[C@H](CO)N1C[C@H](C)[C@H](CN(C)Cc2cccc(C(F)(F)F)c2)Oc2ncc(-c3cc4ccccc4o3)cc2C1=O	x	248*	0.21
C[C@H](CO)N1C[C@H](C)[C@H](CN(C)C(=O)Nc2ccccc2)Oc2ccc(NC(=O)Cc3ccccc3)cc2CC1=O	x	-2	4.6*
CC(C)NC(=O)N(C)C[C@@H]1Oc2ccc(NC(=O)Nc3ccc4c(c3)OCO4)cc2CC(=O)N([C@H](C)CO)C[C@H]1C	1	126*	0.15
COc1ccc(CCNC(=O)C2CC2(c2ccc(C)cc2)c2ccc(C)cc2)cc1OC (stereo not given)	x	15	x
COC(=O)CN1C=C(C(=O)OC)C(c2ccc(Cl)cc2)C(C(=O)OC)=C1	x	-7	x
C[C@@H]1CCCCO[C@H](CN(C)C)[C@@H](C)CN([C@H](C)CO)C(=O)c2cc(NC(=O)Nc3ccc(C(F)(F)F)cc3)ccc2O1	-2	4	0.26
C[C@@H]1O[C@@H](Oc2ccc(-c3coc4cc(O[C@@H]5O[C@@H](C)[C@H](O)[C@@H](O)[C@H]5O)cc(O)c4c3=O)cc2)[C@H](O)[C@H](O)[C@H]1O	2	3	-0.47
C[C@H](CO)N1C[C@H](C)[C@H](CN(C)CC2CC2)Oc2c(NC(=O)CCCCCC(=O)Nc3ccccc3N)cccc2C1=O	0	-7	0.0028
